Data taken from PubChem BioAssay (NCI).
About 83,000 compounds went through this panel and 20% of them were active in at least one assay; those are over-represented in the sample as a whole.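 Method: cells in 96-well plates; compound added at one concentration; 48 h incubation; percent growth measured; values under 10 scored active.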 Activity calls are given as the source filed them.

Assays:
Assay in all cases: NCI-60 one-dose screen, 48 h (100 = growth as untreated, 0 = no growth, -100 = all killed)
Conditions in all cases: 10 µM unless noted
[1] = test system: NCI/ADR-RES ovarian
[2] = test system: T-47D breast
[3] = test system: MDA-MB-435 melanoma
[4] = test system: SW-620 colon
[5] = test system: MCF7 breast
[6] = test system: HCT-116 colon
[7] = test system: HCC-2998 colon
[8] = test system: KM12 colon
[9] = test system: BT-549 breast

Measured: growth

CCOC(=O)C(Cc1ccc(N(CCCl)CCCl)cc1)NC(=O)C(CC(C)C)NC(C)=O (stereo unspecified)
active: [4] 9.17%
inactive: [1] 46.6% | [2] 22.5% | [3] 44.4% | [5] 21.3% | [6] 23.6% | [7] 50.8% | [8] 71.6%

COC(=O)CCC1=C(C)c2cc3[n-]c(cc4nc(cc5[n-]c(cc1n2)c(CCC(=O)OC)c5C)C=C4C)cc3C.[Cd+2]
inactive: [1] 83.5% | [2] 42.7% | [3] 23.1% | [4] 25.3% | [5] 26.9% | [6] 79.8% | [7] 95.9% | [8] 13.3%

COC(=O)CCc1c[nH]c2ccc(N(CCCl)CCCl)cc12
inactive: [1] 52.7% | [2] 60.2% | [3] 74.1% | [4] 47.5% | [5] 30.9% | [6] 53.1% | [7] 84% | [8] 86.6%

COc1cc(C=Nc2cccc(Br)c2)ccc1N(CCCl)CCCl
inactive: [1] 80.7% | [2] 91.3% | [3] 103% | [4] 74.5% | [5] 66.6% | [6] 87% | [7] 60.1% | [8] 40.6%

C/C(=C\c1ccn(-c2ccccc2N)n1)[C@@H]1C[C@@H]2O[C@]2(C)CCC[C@H](C)[C@H](O)[C@@H](C)C(=O)C(C)(C)[C@@H](O)CC(=O)O1
inactive: [2] 36.4% | [4] 38.3% | [5] 18.6% | [6] 12.1% | [8] 14.6%
active: [1] -4.02% | [3] -46.6% | [7] 3.48%

CC12CC(=O)C3(SC#N)C(CCC4=CC(=O)CCC43C)C1CCC2=O (stereo unspecified)
inactive: [2] 32.8% | [9] 90.7% | [3] 70.9% | [4] 40.6% | [5] 57.7% | [6] 39.7% | [7] 105% | [8] 102%

C/C(CC(C)(C)N1CC1)=N\NC(=O)Nc1cccc2ccccc12
inactive: [2] 55.8% | [9] 68.5% | [3] 79.6% | [4] 52.3% | [5] 24.9% | [6] 46.5% | [7] 75.3% | [8] 75.9%

C1CCC([PH+](C2CCCCC2)C2CCCCC2[PH+](C2CCCCC2)C2CCCCC2)CC1.O=C(C1[CH-]CCCC1)C1CCCC[N-]1.[Au] (stereo unspecified)
active: [9] -14.7% | [3] -43.6% | [4] 2.27% | [6] -54% | [7] -83% | [8] -60.9%

O=C(N/N=C\c1ccc(N(CCCl)CCCl)cc1Cl)c1cccnc1
inactive: [1] 86.4% | [9] 90.7% | [3] 104% | [4] 79.2% | [5] 34.4% | [6] 43% | [7] 76.8% | [8] 102%

C=CCCCCCCCCC(=O)[O-].C=CCCCCCCCCC(=O)[O-].[Zn+2]
inactive: [1] 99.2% | [9] 108% | [3] 100% | [4] 102% | [5] 108% | [6] 101% | [7] 107% | [8] 94.3%

O=[N+]([O-])c1ccc([Se]C2CCCCC2Cl)c([N+](=O)[O-])c1 (stereo unspecified)
inactive: [1] 79% | [9] 60.8% | [3] 55.3% | [4] 106% | [6] 46.6% | [7] 98.8%

COc1cc([N+](=O)[O-])c2nc(C)ccc2c1[N+](=O)[O-]
inactive: [1] 105% | [9] 97.4% | [3] 71.3% | [4] 72.7% | [6] 63.5% | [7] 107% | [8] 79.8%

CC12CCC3C(CCC4Cc5[nH]c6ccccc6c5CC43C)C1CCC2O (stereo unspecified)
active: [3] -25.2% | [5] 5.13%
inactive: [1] 38.4% | [2] 29.2% | [4] 11.5% | [6] 23.3% | [8] 23.3%

COC1CC2c3ccccc3C1C(C)=[N+]2C (stereo unspecified)
inactive: [1] 78.7% | [2] 107% | [3] 100% | [4] 104% | [6] 103% | [8] 104%

C=C1C[C@](OC)([C@H](O)C(=O)N[C@@H](OC)[C@@H]2C[C@@H](O)C(C)(C)[C@@H](C[C@@H](COC)OC)O2)O[C@H](C)[C@@H]1C
active: [1] -42.3% | [2] -7.29% | [3] -83.3% | [4] -64.3% | [5] -52.6% | [6] -16.7% | [8] -41.8%

CCOP(=O)(Nc1ccc2c(c1)/C(=N/NC(N)=S)c1ccccc1-2)OCC
inactive: [1] 100% | [9] 101% | [3] 107% | [4] 115% | [5] 69.6% | [6] 103% | [7] 119% | [8] 88.9%

[Cl][Hg][c]1cc[c]([Hg][Cl])o1
inactive: [1] 69.3% | [4] 12.3% | [6] 30.7% | [7] 106% | [8] 76%
active: [2] -7.76% | [5] -18.6%

N/C(=N/N=C/c1ccncc1)N[N+](=O)[O-]
inactive: [1] 104% | [3] 105% | [4] 106% | [5] 99.1% | [6] 102% | [7] 109% | [8] 100%

CC1=C2[C@@H](CC1)[C@]1(C)O[C@@](C(C)C)(C[C@H]1O)[C@H]2OC(=O)C1CC1c1ccccc1 (stereo partly specified)
inactive: [1] 77.4% | [2] 53.4% | [3] 98.4% | [4] 101% | [6] 90.7% | [7] 115% | [8] 92%

Cc1c(NS(=O)(=O)c2ccccc2)ccc([N+](=O)[O-])c1Cl
inactive: [1] 86.3% | [9] 77.7% | [3] 39.8% | [4] 91.6% | [5] 92.8% | [6] 73.3% | [8] 70.1%

Fc1ccc(C2=CCNCC2)cc1
inactive: [1] 78.6% | [2] 99.2% | [3] 102% | [4] 104% | [5] 93.9% | [6] 109% | [8] 109%

Cc1ccccc1NC(=NCCCN1CC1)Nc1ccccc1C
inactive: [2] 74.5% | [9] 104% | [3] 93% | [4] 87.1% | [5] 68.9% | [6] 79.8% | [7] 102% | [8] 94.6%

C1CCC([PH+](C2CCCCC2)C2CCCCC2[PH+](C2CCCCC2)C2CCCCC2)CC1.[Au].[CH-]1CCCCC1CC1CCCC[N-]1 (stereo unspecified)
active: [2] 7.94% | [9] -53.6% | [3] -39.2% | [4] -24% | [5] -44.2% | [6] -65.8% | [7] -92.5% | [8] -70.2%

O=C(N/N=C\c1ccc(N(CCCl)CCCl)cc1)c1cccc([N+](=O)[O-])c1
inactive: [1] 88.1% | [9] 96% | [3] 105% | [4] 100% | [5] 79.9% | [6] 97% | [7] 101% | [8] 93.6%

CCCCCCCCOC(=O)CCN1CC1
inactive: [2] 108% | [9] 107% | [4] 113% | [5] 102% | [6] 112% | [7] 110% | [8] 109%

CCCc1cc(O)c2c3c(c(=O)oc2c1)CN(C)CC3
active: [3] -57.8%
inactive: [2] 25.5% | [9] 39.2% | [4] 12.8% | [5] 19% | [6] 20.8% | [7] 53.9% | [8] 35.7%

NC1CC2CCCCC2CC1(O)c1ccccc1 (stereo unspecified)
inactive: [2] 99.5% | [9] 102% | [3] 105% | [4] 101% | [5] 96.1% | [6] 93.7% | [7] 109% | [8] 99.7%

ClCCN(CCCl)c1ccc(/C=N\N=C\c2ccc(N(CCCl)CCCl)cc2)cc1
inactive: [1] 55.1% | [9] 50.5% | [3] 27.4% | [4] 36.8% | [5] 35.1% | [6] 36.7% | [7] 45.7% | [8] 30.3%

CN1CCCCC1C(C)(O)c1ccccc1 (stereo unspecified)
inactive: [1] 96.1% | [2] 92.2% | [4] 110% | [5] 85.7% | [6] 93% | [7] 115% | [8] 106%

O[C@H](CN1CC1)[C@@H](O)CN1CC1
inactive: [1] 56.3% | [2] 48% | [3] 78.3% | [4] 64.4% | [6] 66.3% | [7] 97% | [8] 91.5%

CC(C)=CCC/C(C)=C/C=N\N=C(/N)N[N+](=O)[O-]
inactive: [1] 102% | [9] 92.8% | [3] 94% | [4] 106% | [5] 81.1% | [6] 91.1% | [7] 108% | [8] 95.7%

CCC1(C)CC(CCNCc2ccccc2O)(c2ccc(C)cc2)CCO1 (stereo unspecified)
inactive: [2] 103% | [9] 101% | [3] 100% | [4] 103% | [5] 97.3% | [6] 109% | [7] 117% | [8] 107%

CN1C(=O)C(=Cc2cn(CCCCCCn3c4ccccc4c(=O)c4ccccc43)c3ccccc23)C(=O)N(C)C1=O
inactive: [1] 90.7% | [2] 75% | [4] 103% | [5] 81.1% | [6] 85.5% | [7] 99.4% | [8] 98.7%

CCn1nccc1NC(=O)C(=O)c1cn(Cc2ccc(F)cc2)c2cccc(OC)c12
inactive: [1] 90.2% | [2] 80.5% | [3] 104% | [4] 93.3% | [5] 97.3% | [6] 51.1% | [7] 102% | [8] 97.2%

CCOC(=O)CCC(NC(=O)C(Cc1ccc(N(CCCl)CCCl)cc1)NC=O)C(=O)OCC (stereo unspecified)
inactive: [1] 67.2% | [3] 21.1% | [4] 51.5% | [5] 22.1% | [6] 61.5% | [7] 46.9% | [8] 82.7%

COc1ccc(C(=O)c2sc3nc4c(cc3c2N)N2CCC4CC2)cc1OC
inactive: [1] 79.4% | [9] 81.5% | [3] 99.9% | [4] 126% | [5] 84.5% | [6] 86.2% | [7] 109% | [8] 97.7%

Cc1ccc(S(=O)(=O)F)cc1C(=O)O
inactive: [1] 105% | [2] 91.6% | [4] 109% | [5] 111% | [6] 111% | [7] 108% | [8] 109%

CC(CO)NC1CCCCC1 (stereo unspecified)
inactive: [1] 116% | [9] 106% | [3] 112% | [4] 105% | [5] 109% | [6] 105% | [7] 106% | [8] 114%

COc1ccc(/C=C\c2cc(OC)c(OC)c(OC)c2)cc1OCC(=O)Nc1nc2ccc(OC(F)(F)F)cc2s1
inactive: [2] 22.4% | [4] 25.1% | [5] 24.3% | [6] 19.5% | [8] 19.2%
active: [1] -7.34% | [3] -30.2%

C=CCc1cc2c(cc1OCC)OCO2
inactive: [1] 105% | [9] 82.6% | [4] 102% | [5] 90.9% | [6] 85.5% | [7] 93.8% | [8] 104%

Cc1cccc(N2CCN(C(C)C#N)CC2)c1 (stereo unspecified)
inactive: [1] 96.9% | [2] 98.4% | [3] 98.4% | [5] 99.3% | [6] 108% | [7] 96.9% | [8] 108%

O=C1CCC2(O)[C@@H]3Cc4ccc(O)c5c4[C@]2(CCN3Cc2ccoc2)C1O5 (stereo partly specified)
inactive: [2] 98.1% | [9] 110% | [3] 105% | [4] 102% | [5] 97.5% | [6] 88.1% | [7] 104% | [8] 98.2%

O=[As](O)(O)c1ccccc1[As](=O)(O)O
inactive: [1] 104% | [9] 116% | [3] 98.8% | [4] 112% | [5] 98% | [6] 107% | [7] 101% | [8] 105%
